# Experiments:
# Experiment in all cases: DAPPL (digital affinity profiling via proximity ligation, sequencing); 10 mM Tris-HCl pH 7.5, 50 mM NaCl, 1 mM DTT, 4% glycerol, room temperature, 30 min; GST-TFs on glutathione beads, 16-mer random dsDNA library, 0.1% formaldehyde crosslink after washing; high values mean tight binding
# FEV = molecular target: T1, FEV (Homo sapiens, UniProt Q99581 1-238); details: protein: recombinant; tags: N-terminal GST; dsDNA, one strand shown
# T1 sequence: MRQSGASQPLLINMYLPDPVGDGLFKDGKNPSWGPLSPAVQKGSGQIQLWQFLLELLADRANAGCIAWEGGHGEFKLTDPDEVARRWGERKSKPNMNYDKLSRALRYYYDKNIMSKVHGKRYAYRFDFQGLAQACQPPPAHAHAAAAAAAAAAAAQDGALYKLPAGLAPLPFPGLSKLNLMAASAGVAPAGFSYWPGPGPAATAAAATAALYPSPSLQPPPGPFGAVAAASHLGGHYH
# Outline: (§1)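 Human transcription factors fused to GST were expressed in yeast, captured on glutathione beads, given DNA barcodes and pooled with a GST-only negative control. Pools were incubated with 200 nmole of a 16-mer random double-stranded DNA library in Tris/NaCl/DTT/glycerol buffer at room temperature for 30 min. They were then washed, crosslinked with 0.1% formaldehyde, proximity-ligated (BsaI/T4 ligase, 1 h, 37 °C), PCR-amplified and sequenced on an Illumina NextSeq500. Binding signal is each 6-mer's read frequency for a factor divided by its frequency for the GST control.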
# ETV5 = ETV5 (Homo sapiens, UniProt P41161 1-510); details: protein: recombinant; tags: N-terminal GST; dsDNA, one strand shown
# ETV5, sequence (P41161 whole entry): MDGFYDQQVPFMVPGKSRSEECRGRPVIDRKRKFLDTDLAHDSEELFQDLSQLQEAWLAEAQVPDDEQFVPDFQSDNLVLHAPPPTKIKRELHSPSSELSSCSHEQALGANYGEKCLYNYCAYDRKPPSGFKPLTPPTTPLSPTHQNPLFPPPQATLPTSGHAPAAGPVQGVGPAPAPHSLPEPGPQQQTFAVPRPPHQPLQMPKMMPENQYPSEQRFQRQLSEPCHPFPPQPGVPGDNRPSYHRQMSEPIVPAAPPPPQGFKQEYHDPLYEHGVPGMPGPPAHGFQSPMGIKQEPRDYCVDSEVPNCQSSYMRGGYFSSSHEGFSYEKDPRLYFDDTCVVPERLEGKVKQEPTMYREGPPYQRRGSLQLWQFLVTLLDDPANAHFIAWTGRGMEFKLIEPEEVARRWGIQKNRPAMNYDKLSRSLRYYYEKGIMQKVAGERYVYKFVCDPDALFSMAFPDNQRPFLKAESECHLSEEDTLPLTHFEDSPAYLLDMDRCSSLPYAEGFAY
# Outline: as §1
# HSF1 = HSF1 (Homo sapiens, UniProt Q00613 1-529); details: protein: recombinant; tags: N-terminal GST; chain copies: 3; dsDNA, one strand shown
# HSF1, sequence (Q00613 whole entry): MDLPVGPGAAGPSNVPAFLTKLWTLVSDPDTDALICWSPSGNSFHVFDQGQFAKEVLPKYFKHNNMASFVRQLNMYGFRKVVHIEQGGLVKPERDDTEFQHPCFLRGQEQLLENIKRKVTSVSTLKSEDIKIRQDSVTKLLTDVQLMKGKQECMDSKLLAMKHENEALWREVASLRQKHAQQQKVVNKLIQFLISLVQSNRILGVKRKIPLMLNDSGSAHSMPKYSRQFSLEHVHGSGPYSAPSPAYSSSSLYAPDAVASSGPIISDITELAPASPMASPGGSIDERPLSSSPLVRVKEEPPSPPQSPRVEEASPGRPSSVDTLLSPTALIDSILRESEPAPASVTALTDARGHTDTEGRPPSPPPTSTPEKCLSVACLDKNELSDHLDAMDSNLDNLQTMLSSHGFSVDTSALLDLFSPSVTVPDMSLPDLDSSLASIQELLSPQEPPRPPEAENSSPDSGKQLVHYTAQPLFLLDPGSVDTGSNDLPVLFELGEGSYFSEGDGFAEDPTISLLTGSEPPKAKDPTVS
# Outline: as §1
# SPIC = molecular target: T2, SPIC (Homo sapiens, UniProt Q8N5J4 1-248); details: protein: recombinant; tags: N-terminal GST; dsDNA, one strand shown
# T2 sequence: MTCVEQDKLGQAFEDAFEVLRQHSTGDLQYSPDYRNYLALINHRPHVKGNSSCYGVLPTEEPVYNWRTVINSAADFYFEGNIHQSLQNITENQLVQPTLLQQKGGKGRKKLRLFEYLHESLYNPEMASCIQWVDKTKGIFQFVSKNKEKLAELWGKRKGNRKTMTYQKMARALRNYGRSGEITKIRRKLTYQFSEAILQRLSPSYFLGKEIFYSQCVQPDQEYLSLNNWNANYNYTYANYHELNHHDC
# Outline: as §1
# ELF4 = ELF4 (Homo sapiens, UniProt Q99607 1-663); details: protein: recombinant; tags: N-terminal GST; dsDNA, one strand shown
# ELF4, sequence (Q99607 whole entry): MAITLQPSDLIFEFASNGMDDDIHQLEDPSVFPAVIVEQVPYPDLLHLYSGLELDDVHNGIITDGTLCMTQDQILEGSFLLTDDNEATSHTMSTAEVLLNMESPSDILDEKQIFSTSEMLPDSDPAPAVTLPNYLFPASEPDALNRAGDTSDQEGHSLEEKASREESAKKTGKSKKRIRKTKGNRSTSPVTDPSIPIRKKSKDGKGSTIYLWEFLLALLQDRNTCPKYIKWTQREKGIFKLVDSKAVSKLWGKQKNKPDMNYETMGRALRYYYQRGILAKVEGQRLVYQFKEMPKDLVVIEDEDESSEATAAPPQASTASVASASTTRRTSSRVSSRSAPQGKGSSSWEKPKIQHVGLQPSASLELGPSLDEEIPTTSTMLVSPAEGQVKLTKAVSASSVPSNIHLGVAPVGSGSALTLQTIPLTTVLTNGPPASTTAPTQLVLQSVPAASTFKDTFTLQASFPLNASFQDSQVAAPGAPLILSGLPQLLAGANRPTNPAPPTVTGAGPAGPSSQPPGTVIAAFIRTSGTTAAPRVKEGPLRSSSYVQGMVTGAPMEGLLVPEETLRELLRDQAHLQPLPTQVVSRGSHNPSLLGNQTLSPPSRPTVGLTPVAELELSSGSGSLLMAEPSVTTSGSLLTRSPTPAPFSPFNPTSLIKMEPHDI
# Outline: as §1
# ELK4 = molecular target: T3, ELK4 (Homo sapiens, UniProt P28324-2 1-405); details: protein: recombinant; tags: N-terminal GST; dsDNA, one strand shown
# T3 sequence: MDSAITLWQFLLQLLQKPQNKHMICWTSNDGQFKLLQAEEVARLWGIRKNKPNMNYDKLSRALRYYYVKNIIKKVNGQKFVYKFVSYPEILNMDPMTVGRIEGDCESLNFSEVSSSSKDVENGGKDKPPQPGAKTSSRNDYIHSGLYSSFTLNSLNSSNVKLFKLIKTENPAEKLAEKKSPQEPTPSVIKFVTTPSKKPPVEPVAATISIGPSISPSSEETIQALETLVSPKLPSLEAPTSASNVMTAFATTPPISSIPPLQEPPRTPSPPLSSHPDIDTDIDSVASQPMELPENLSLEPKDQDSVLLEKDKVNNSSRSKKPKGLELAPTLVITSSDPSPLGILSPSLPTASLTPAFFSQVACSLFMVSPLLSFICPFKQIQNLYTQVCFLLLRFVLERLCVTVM
# Outline: as §1
# ETV2 = molecular target: T4, ETV2 (Homo sapiens, UniProt O00321 1-342); details: protein: recombinant; tags: N-terminal GST; dsDNA, one strand shown
# T4 sequence: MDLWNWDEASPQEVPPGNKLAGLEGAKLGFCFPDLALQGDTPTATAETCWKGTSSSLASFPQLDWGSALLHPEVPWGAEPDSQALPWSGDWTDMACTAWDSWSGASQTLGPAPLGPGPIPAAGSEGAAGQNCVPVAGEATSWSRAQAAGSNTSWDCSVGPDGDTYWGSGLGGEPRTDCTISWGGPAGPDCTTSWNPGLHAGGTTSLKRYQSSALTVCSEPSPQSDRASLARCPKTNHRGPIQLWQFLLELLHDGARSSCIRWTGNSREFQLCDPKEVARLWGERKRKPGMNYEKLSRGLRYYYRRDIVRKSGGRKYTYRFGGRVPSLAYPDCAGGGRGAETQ
# Outline: as §1
# ELF3 = molecular target: T5, ELF3 (Homo sapiens, UniProt P78545 1-371); details: protein: recombinant; tags: N-terminal GST; dsDNA, one strand shown
# T5 sequence: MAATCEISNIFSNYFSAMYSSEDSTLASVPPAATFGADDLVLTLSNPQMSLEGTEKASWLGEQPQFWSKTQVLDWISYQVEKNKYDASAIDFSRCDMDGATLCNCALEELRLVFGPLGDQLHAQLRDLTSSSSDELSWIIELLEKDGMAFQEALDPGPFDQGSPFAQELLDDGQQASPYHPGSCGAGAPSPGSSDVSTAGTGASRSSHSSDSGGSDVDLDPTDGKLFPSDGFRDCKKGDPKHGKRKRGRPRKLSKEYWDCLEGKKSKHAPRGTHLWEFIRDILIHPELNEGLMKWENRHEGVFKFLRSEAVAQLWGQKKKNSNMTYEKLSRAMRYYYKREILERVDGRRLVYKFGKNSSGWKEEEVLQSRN
# Outline: as §1
# CRX = CRX (Homo sapiens, UniProt O43186 1-299); details: protein: recombinant; tags: N-terminal GST; dsDNA, one strand shown
# CRX, sequence (O43186 whole entry): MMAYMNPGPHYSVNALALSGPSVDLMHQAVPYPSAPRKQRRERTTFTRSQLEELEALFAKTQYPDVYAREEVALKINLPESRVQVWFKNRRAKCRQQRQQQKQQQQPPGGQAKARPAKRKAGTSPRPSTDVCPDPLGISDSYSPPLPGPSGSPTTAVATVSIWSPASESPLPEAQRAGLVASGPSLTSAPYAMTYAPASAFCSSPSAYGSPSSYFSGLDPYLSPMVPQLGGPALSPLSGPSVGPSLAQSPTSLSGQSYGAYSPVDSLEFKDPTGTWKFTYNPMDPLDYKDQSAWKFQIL
# Outline: as §1
# ETV1 = ETV1 (Homo sapiens, UniProt P50549 1-477); details: protein: recombinant; tags: N-terminal GST; dsDNA, one strand shown
# ETV1, sequence (P50549 whole entry): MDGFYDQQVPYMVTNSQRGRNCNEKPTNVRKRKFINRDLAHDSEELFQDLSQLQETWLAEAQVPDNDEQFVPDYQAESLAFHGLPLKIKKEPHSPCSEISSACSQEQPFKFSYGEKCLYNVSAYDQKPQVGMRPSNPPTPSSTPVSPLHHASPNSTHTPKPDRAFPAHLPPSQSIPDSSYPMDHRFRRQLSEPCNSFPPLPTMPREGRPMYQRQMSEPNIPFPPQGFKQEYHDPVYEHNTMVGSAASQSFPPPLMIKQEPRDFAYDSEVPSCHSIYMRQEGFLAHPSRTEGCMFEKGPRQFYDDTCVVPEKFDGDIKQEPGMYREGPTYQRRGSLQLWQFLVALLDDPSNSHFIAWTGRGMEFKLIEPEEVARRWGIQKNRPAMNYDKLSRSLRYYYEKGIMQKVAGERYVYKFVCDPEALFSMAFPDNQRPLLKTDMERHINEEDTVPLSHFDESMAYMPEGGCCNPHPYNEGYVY
# Outline: as §1
# ERF = molecular target: T6, ERF (Homo sapiens, UniProt P50548 1-548); details: protein: recombinant; tags: N-terminal GST; dsDNA, one strand shown
# T6 sequence: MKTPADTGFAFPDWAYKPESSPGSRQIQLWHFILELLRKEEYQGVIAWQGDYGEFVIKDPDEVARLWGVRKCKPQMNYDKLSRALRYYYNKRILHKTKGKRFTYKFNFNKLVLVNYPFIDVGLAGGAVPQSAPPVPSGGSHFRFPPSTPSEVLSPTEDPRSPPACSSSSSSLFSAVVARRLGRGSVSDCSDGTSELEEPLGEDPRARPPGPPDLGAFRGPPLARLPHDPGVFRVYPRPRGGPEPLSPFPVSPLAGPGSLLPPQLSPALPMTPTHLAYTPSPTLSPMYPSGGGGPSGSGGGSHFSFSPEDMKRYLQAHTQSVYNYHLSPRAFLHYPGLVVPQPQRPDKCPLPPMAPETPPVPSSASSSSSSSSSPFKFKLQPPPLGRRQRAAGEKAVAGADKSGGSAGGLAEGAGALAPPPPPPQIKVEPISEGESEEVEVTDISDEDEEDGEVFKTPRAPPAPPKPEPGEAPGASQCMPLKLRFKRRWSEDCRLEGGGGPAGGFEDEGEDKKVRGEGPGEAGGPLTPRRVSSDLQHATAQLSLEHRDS
# Outline: as §1
# ETV3L = molecular target: T7, ETV3L (Homo sapiens, UniProt Q6ZN32 1-361); details: protein: recombinant; tags: N-terminal GST; dsDNA, one strand shown
# T7 sequence: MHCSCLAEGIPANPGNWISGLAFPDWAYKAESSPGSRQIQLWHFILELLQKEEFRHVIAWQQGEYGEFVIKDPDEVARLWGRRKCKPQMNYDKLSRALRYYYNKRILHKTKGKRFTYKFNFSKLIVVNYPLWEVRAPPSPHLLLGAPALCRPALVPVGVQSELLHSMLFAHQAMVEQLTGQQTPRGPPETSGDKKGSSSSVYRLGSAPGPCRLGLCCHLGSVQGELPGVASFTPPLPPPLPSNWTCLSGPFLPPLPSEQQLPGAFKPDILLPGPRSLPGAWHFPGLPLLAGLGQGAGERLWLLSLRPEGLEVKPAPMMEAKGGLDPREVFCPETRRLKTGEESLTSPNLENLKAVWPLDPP
# Outline: as §1
# ETS2 = molecular target: T8, ETS2 (Homo sapiens, UniProt P15036 1-469); details: protein: recombinant; tags: N-terminal GST; dsDNA, one strand shown
# T8 sequence: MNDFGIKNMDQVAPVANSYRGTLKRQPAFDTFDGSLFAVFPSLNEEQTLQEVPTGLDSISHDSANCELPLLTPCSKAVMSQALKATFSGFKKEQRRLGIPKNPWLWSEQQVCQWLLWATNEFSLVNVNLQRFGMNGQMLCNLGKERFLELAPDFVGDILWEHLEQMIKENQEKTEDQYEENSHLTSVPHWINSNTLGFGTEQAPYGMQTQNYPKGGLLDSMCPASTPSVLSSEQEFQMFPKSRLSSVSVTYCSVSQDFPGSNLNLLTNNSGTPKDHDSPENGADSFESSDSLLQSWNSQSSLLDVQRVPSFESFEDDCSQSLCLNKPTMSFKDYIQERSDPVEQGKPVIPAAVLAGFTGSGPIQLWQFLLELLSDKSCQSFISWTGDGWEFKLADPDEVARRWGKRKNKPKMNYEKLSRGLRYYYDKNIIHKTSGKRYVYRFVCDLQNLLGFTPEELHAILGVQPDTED
# Outline: as §1
# SPDEF = molecular target: T9, SPDEF (Homo sapiens, UniProt O95238 1-335); details: protein: recombinant; tags: N-terminal GST; dsDNA, one strand shown
# T9 sequence: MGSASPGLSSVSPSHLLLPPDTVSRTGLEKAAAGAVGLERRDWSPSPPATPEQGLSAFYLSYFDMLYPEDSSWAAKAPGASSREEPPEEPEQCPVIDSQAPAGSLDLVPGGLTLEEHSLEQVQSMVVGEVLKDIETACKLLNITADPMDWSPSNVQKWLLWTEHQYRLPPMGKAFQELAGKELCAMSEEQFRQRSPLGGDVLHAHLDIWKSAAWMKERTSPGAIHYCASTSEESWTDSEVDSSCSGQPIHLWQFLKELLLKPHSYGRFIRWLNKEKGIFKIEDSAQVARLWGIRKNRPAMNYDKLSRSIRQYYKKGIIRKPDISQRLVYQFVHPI
# Outline: as §1
# ETV7 = molecular target: T10, ETV7 (Homo sapiens, UniProt Q9Y603 1-341); details: protein: recombinant; tags: N-terminal GST; dsDNA, one strand shown
# T10 sequence: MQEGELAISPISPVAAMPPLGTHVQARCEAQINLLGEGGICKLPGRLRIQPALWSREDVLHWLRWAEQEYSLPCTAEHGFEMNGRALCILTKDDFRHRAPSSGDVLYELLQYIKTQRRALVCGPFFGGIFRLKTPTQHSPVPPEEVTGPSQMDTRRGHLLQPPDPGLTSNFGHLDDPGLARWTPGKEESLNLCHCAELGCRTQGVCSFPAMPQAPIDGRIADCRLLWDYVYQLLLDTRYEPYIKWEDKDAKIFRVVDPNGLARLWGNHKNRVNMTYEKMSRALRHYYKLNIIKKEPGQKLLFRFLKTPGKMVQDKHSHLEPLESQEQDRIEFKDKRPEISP
# Outline: as §1
# ELF5 = molecular target: T11, ELF5 (Homo sapiens, UniProt Q9UKW6-2 1-255); details: protein: recombinant; tags: N-terminal GST; dsDNA, one strand shown
# T11 sequence: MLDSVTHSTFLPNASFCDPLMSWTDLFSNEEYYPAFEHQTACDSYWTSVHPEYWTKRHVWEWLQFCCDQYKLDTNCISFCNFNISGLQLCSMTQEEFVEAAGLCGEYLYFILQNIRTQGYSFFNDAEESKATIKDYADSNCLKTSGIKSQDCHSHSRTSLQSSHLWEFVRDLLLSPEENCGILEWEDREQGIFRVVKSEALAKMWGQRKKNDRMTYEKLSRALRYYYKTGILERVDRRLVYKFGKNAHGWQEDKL
# Outline: as §1
# ETV3 = molecular target: T12, ETV3 (Homo sapiens, UniProt P41162-2 1-143); details: protein: recombinant; tags: N-terminal GST; dsDNA, one strand shown
# T12 sequence: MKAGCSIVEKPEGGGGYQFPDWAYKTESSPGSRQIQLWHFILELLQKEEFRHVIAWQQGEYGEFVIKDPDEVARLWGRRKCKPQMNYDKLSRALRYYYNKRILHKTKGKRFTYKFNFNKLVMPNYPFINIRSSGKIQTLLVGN
# Outline: as §1
sequence,measurement,setting,value
CTAACC,binding signal,FEV,"1.16 fold enrichment (6-mer frequency, TF over GST control)"
same,binding signal,ETV5,"1.19 fold enrichment (6-mer frequency, TF over GST control)"
same,binding signal,HSF1,"1.05 fold enrichment (6-mer frequency, TF over GST control)"
same,binding signal,SPIC,"1.08 fold enrichment (6-mer frequency, TF over GST control)"
same,binding signal,ELF4,"1.2 fold enrichment (6-mer frequency, TF over GST control)"
same,binding signal,ELK4,"1 fold enrichment (6-mer frequency, TF over GST control)"
same,binding signal,ETV2,"1.11 fold enrichment (6-mer frequency, TF over GST control)"
same,binding signal,ELF3,"1.27 fold enrichment (6-mer frequency, TF over GST control)"
same,binding signal,CRX,"1.09 fold enrichment (6-mer frequency, TF over GST control)"
same,binding signal,ETV1,"1.16 fold enrichment (6-mer frequency, TF over GST control)"
same,binding signal,ERF,"1.17 fold enrichment (6-mer frequency, TF over GST control)"
same,binding signal,ETV3L,"1.2 fold enrichment (6-mer frequency, TF over GST control)"
same,binding signal,ETS2,"1.15 fold enrichment (6-mer frequency, TF over GST control)"
same,binding signal,SPDEF,"1.09 fold enrichment (6-mer frequency, TF over GST control)"
same,binding signal,ETV7,"1.04 fold enrichment (6-mer frequency, TF over GST control)"
same,binding signal,ELF5,"1.14 fold enrichment (6-mer frequency, TF over GST control)"
same,binding signal,ETV3,"1.16 fold enrichment (6-mer frequency, TF over GST control)"

# — article PMC7862700, “An all-to-all approach to the identification of sequence-specific readers for epigenetic DNA modifications on cytosine”
